PubChem BioAssay (NCATS)
Results filed as inconclusive are left out. The source made the active and inactive calls. Calls follow the shape of the dose curve; as a rule, active = well fitted inhibition curve with a large enough effect; inconclusive = small, poorly fitted or top-dose-only effect; inactive = flat fitted curve, though single readings scatter.

Assays:
Assay in all cases: qHTS profiling for inhibitors of Plasmodium falciparum proliferation (AID 504749); also: nearly all actives have a fitted effect of over 60% in size
Conditions in all cases: P. falciparum in erythrocytes, SYBR Green DNA, 72 h; series mostly up to 28.7 µM
[1] = test system: C2A
Summary of the method: (§1)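 In a 72 h erythrocytic culture (37 C, humidified, 5% CO2) at 2.5% hematocrit and 0.3% starting parasitemia, compounds were tested; SYBR Green I in detergent lysis buffer stained parasite DNA overnight.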

[2] = test system: CP185
Summary of the method: as §1

[3] = test system: CP191
Summary of the method: as §1

[4] = test system: CP192
Summary of the method: as §1

[5] = test system: CP194
Summary of the method: as §1

[6] = test system: CP201
Summary of the method: as §1

[7] = test system: CP203
Summary of the method: as §1

[8] = test system: CP211
Summary of the method: as §1

[9] = test system: CP215
Summary of the method: as §1

[10] = test system: CP217
Summary of the method: as §1

Measured: Potency
Potency is read from the fitted curve at half-maximal effect.

CCCCCCCCCCCCCCC[C@H](O)[C@H](N)CO
inactive: [1] | [2] | [3] | [4] | [5] | [6] | [7] | [8] | [9] | [10]

CCCCCCCCCCCCCCCCCCOC[C@H](COP(=O)([O-])OCC[N+](C)(C)C)OC
inactive: [1] | [2] | [3] | [4] | [5] | [6] | [7] | [8] | [9] | [10]

CN1C2CCC1CC(OC(c1ccccc1)c1ccccc1)C2 (stereo not drawn)
inactive: [1] | [4] | [7] | [8]

c1ccc(C2CN3CCSC3=N2)cc1 (stereo not drawn)
active: [3] 7.94 µM | [4] 19 µM | [7] 16.9 µM
inactive: [6]

CC(C)NC[C@H](O)COc1ccc(CC(N)=O)cc1
inactive: [1] | [2] | [3] | [4] | [5] | [6] | [7] | [8] | [9] | [10]

CC(O)C(O)[C@H]1CNc2nc(N)[nH]c(=O)c2N1 (stereo partly drawn)
inactive: [1] | [2] | [3] | [4] | [5] | [6] | [7] | [8] | [9] | [10]
